Data as given in PubChem BioAssay AID1159580 (chemical genetic matrix, 2015).
Hit rate of the full screen: of about 5,500 compounds, about 2,000 (36%) were called active. Roughly 18% stayed inconclusive and do not appear here. No stated cut-off is given here; in the data, active means normalized growth mostly below about 0.91 (no sharp cut-off); inconclusive means no clear call, values can overlap the other calls; inactive means mostly above about 0.92. The list shows a part of the results.

Assay: chemical genetic growth profiling, strain panel (AID 1159580);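 further: tested at 20 µM; growth read once vehicle control cultures reached saturation at 30 °C; 1 = growth at the plate median or of vehicle wells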
Conditions: S. cerevisiae deletion strains, growth OD

Measured: normalized growth

CC(=O)NCCc1c[nH]c2ccccc12
inactive: locus YAL013W, strain DEP1, stronger effect = lower value 1 | locus YAL040C, strain CLN3, stronger effect = lower value 1.01 | locus YCL061C, strain MRC1 (second series), stronger effect = lower value 1 | locus YDR150W, strain NUM1, stronger effect = lower value 1 | locus YER002W, strain NOP16, stronger effect = lower value 1 | locus YJR075W, strain HOC1, stronger effect = lower value 1 | locus YNL175C, strain NOP13, stronger effect = lower value 1.01 | locus YNL197C, strain WHI3, stronger effect = lower value 1 | locus YNL224C, strain SQS1, stronger effect = lower value 1.01 | locus YOR083W, strain WHI5 (second series), stronger effect = lower value 1.02 | locus YPL055C, strain LGE1, stronger effect = lower value 1
